# Screen size: about 310,000 compounds; about 14,000 (4.5%) showed an effect of 50% or more. The effect is printed as a negative number. What follows is part of a selection rich in strong results, with near analogues and random picks from the rest.
# Molecular target: human ether-à-go-go-related gene (hERG) potassium channel (human, UniProt Q12809)
# Test: primary screen, population patch clamp on CHO cells stably expressing hERG; higher = less effect of the substance
# 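Further: peak tail current of the secondary pulse compared with the same well before compound.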
# Sequence of human ether-à-go-go-related gene (hERG) potassium channel (Q12809 whole entry, looked up): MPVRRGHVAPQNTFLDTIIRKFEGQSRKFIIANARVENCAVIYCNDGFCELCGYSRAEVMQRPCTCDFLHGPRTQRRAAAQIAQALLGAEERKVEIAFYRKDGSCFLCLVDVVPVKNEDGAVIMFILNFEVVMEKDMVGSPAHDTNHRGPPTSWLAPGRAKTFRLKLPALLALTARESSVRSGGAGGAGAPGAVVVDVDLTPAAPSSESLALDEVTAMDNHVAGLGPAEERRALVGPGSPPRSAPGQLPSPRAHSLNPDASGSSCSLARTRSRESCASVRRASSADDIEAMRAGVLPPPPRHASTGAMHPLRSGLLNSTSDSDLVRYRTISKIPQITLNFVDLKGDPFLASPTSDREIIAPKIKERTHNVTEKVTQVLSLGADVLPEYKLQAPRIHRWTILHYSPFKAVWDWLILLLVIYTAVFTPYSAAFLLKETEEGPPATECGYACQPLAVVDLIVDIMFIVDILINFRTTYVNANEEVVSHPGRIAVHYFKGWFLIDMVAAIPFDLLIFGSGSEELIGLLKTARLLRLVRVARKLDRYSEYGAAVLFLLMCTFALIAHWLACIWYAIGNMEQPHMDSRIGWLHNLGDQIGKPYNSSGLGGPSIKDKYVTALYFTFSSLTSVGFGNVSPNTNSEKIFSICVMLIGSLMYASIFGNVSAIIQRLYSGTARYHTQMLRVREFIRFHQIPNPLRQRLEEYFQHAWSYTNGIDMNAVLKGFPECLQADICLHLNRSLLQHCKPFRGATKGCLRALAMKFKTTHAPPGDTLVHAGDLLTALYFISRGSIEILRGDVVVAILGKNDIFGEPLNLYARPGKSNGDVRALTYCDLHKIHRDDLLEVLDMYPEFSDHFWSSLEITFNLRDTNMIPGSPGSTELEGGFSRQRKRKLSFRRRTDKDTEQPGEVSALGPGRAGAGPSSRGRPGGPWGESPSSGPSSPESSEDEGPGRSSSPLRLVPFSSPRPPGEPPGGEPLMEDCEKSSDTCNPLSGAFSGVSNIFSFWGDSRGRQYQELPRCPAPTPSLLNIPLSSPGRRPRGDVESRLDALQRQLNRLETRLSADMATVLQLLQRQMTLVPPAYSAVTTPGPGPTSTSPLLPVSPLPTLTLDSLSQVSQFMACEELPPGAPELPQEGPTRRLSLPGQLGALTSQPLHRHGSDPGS
row,Structure (SMILES),"hERG current change (%, negative = inhibition) at 10uM [%]"
1,CC(C)(C)C1CCC(C(=O)Nc2nccs2)CC1 (stereo not shown),9.99
2,COc1ccc(-c2nc3cccc(C)n3c2NCc2ccco2)cc1OC,-42.2
3,O=C(NCc1ccccc1)C1C(=O)N(Cc2ccccc2)C(=O)C1C1(O)CCCC1 (stereo not shown),2.87
4,CCOc1ccc(Nc2cc(=O)oc3ccccc23)cc1,7.78
5,OCC1(Cc2cccc(Cl)c2)CCCN(Cc2ccc(F)c(F)c2)C1 (stereo not shown),-51.2
6,CN(c1ccccc1)c1nc(N)c([N+](=O)[O-])c(Nc2cccc(F)c2)n1,24
7,Cc1csc(Sc2ccc([N+](=O)[O-])cc2C(=O)OCC(=O)NC2CCCC(C)C2C)n1 (stereo not shown),-26.2
8,O=C(c1ccco1)N1CCN(CC(O)Cn2c3ccccc3c3ccccc32)CC1 (stereo not shown),-41.9
9,OC(COc1ccc(OCc2ccccc2)cc1)CN1CCCCC1 (stereo not shown),-39.6
10,Fc1cccc(C2CC(c3cccc(Br)c3)Nc3nnnn32)c1 (stereo not shown),-3.02
11,COc1ccc(CCNCc2ccc(OCc3ccccc3)cc2)cc1,-41.6
12,COCCn1c(SCC(=O)N2CC(=O)Nc3ccccc32)nc2ccccc2c1=O,-26.9
13,COc1cc(-c2nc3ccccn3c2NCC2CCCO2)ccc1O (stereo not shown),-17.9
14,CCOC(=O)CNC(=O)N1CCCC(C(=O)c2ccc3c(c2)OCO3)C1 (stereo not shown),11.1
15,CN1CCN(c2ccc([N+](=O)[O-])cc2C(=O)c2ccc(Cl)cc2)CC1,-67.4
16,O=C(CSc1ccccc1)N1CCN(c2ccccn2)CC1,-24.6
17,CC(=O)Nc1ccc(S(=O)(=O)N2CCN(c3cc(C)nc4ccccc34)CC2)cc1,-88.5
18,CCOC(=O)C(=O)N=Nc1c(O)n(C)c2ccccc12,18.9
19,CC(C)(C)OC(=O)NNC(=O)NC12CC3CC(CC(C3)C1)C2,-4.97
20,COC(=O)C1CCN(Cc2cn(-c3ccccc3)nc2-c2ccc3c(c2)OCO3)CC1,-33.7
21,Cc1cccc(CCNS(=O)(=O)c2cc3c(cc2C)NC(=O)CO3)c1,-34.4

row,Structure (SMILES),"hERG current change (%, negative = inhibition) at 10uM [%]"
1,O=C(NCCN1C(=O)S/C(=C\c2ccc(Cl)c(Cl)c2)C1=O)C1COc2ccccc2O1 (stereo not shown),-9.28
2,CCN(CC(=O)Nc1ccc(OC)cc1)C(=O)COc1cccc2c1OC(C)(C)C2,-14.1
3,COc1cccc(OCc2cc(C(=O)N3CCC(c4ccncc4)CC3)no2)c1,-40.9
4,COc1cc(Nc2ccccn2)cc(C(=O)Nc2cccc(C(F)(F)F)c2)c1,-2.6
5,CCn1c(SCC(=O)Nc2ccccc2C(=O)OC)nnc1-c1cccc(C)c1,-36.2
6,CCN1C(=O)[C@H]2[C@@H](c3ccc(Cl)cc3)N3C(=O)CN(CCOC)C(=O)[C@@]3(C)[C@H]2C1=O,3.18
7,CCc1ccc(NC2=NCC(c3ccccc3)S2)cc1 (stereo not shown),-17.5
8,CC(=O)N/C(=C\c1ccccc1)C(=O)OCC(=O)c1ccccc1,9.41
9,CN(Cc1ccco1)S(=O)(=O)c1nnc(NC(=O)c2ccccc2Cl)s1,15
10,CCOC(=O)CSc1nnc(NC(=O)NC(C)C)s1,5.74
11,CCOC(=O)C1CCCN(C(=O)c2ccc(Cl)c(S(=O)(=O)N3CCCCCC3)c2)C1 (stereo not shown),-70.7
12,COc1ccc(CN2CCC(n3nccc3NC(=O)CCCc3ccccc3)CC2)cc1C,-93.3
13,COc1ccc(OCC(O)CNC(C)c2ccccc2)cc1.Cl (stereo not shown),5.12
14,O=C1Cc2ccccc2Sc2ccc(O)cc21,16.4
15,O=C1CC(C(=O)N2CCc3ccccc32)CN1c1ccccc1 (stereo not shown),-6.98
16,CCN(c1cccc(C)c1)S(=O)(=O)c1cnc[nH]1,9.23
17,Cc1c(NC(=O)COc2cccc(Cl)c2Cl)c(=O)n(-c2ccccc2)n1C,-71.4
18,Cl.c1ccc(-c2nc(NCCCn3ccnc3)c3oc4ccccc4c3n2)cc1,-4.89
19,CN1CCN(S(=O)(=O)c2cccc(C(=O)O)c2)CC1,10.8
20,CC(C)CC(=O)N1CCN(Cc2cccc(Cl)c2)CC1,7.42
21,O=C(COc1ccc(Cl)cc1)Nc1ccc2oc(=O)ccc2c1,3.7

row,Structure (SMILES),"hERG current change (%, negative = inhibition) at 10uM [%]"
1,OCCOCCn1c(-c2ccccc2)nc(=S)c2c1CCCC2,9.34
2,O=C(CSc1nc2ccccc2c(=O)n1CCCO)NCc1ccccc1,-41.5
3,O=C(NCCN1CCOCC1)c1cccc(NS(=O)(=O)c2ccc(Br)cc2)c1,-34.3
4,Cc1ccc(Nc2nc(N)nc(CSC(=S)N3CCN(c4ccccc4)CC3)n2)cc1,8.32
5,CCN1CCN(CCNC(=O)c2ccc3c(c2)N(Cc2ccc(F)cc2)C(=O)/C(=C/c2ccccc2)S3)CC1,-42.7
6,Cc1cc(N2CCN(c3ccc(F)cc3)CC2)nc2cc(O)ccc12,-75.9
7,CN(C)CCN(C(=O)c1ccc2ccccc2c1)c1nc2cc3c(cc2s1)OCCO3.Cl,7.59
8,CCC(O)(CC)C(=O)NN(C(=O)CCl)c1ccccc1,8.94
9,CCn1cc(C(=O)NCC2CCCO2)c(=O)c2cc(S(=O)(=O)N3CCC(C)CC3)ccc21 (stereo not shown),-28.1
10,O=C(c1ccccc1)N1CCC(c2nc3c(nnn3Cc3ccco3)c(=O)[nH]2)CC1,-32.2
11,Cc1ccc(S(=O)(=O)N2CCCCC2)cc1NC(=O)CSc1ccc2c(c1)OCCO2,-9.32
12,Cc1cc(C(=O)N/N=C/c2c[nH]c3ccccc23)c(C)o1,-27.4
13,CCN1CCc2c(C#N)c(NCc3ccccc3)nc(NCCO)c2C1,-51.6
14,CCCCOC(=O)c1ccc(NC(=O)/C=C/c2cccs2)cc1,-17.1
15,O=C(Oc1ccc2ccc(=O)oc2c1)c1ccccc1,14.2
16,COc1cccc(OCc2nnc(SC)n2C)c1,-7.06
17,O=C(c1ccco1)N1CCN(C(=O)c2cc3cc([N+](=O)[O-])ccc3oc2=O)CC1,-52.4
18,NC(=O)c1c(NC(=O)CSc2nc3c(c(C(F)(F)F)n2)CCc2ccccc2-3)sc2c1CCCC2,-1.81
19,CCc1noc(C)c1C(=O)NC1CC(C)(C)Cc2c1cnn2-c1ccccc1 (stereo not shown),5.9
20,O=[N+]([O-])c1ccc(N2CCN(S(=O)(=O)c3ccccc3)CC2)cc1,-46.9
21,COc1ccc(C(CNC(=O)COc2ccc([N+](=O)[O-])cc2)N2CCCCC2)cc1 (stereo not shown),-69.9

row,Structure (SMILES),"hERG current change (%, negative = inhibition) at 10uM [%]"
1,COc1ccc(NC(=O)NNC(=O)c2ccccc2-n2cccc2)cc1OC,25.4
2,COC(=O)c1cc2c(ccn2C)n1C,19.5
3,Cc1ccc(NC(=O)c2ccccc2N2C(=O)C3C4C=CC(C5CC45)C3C2=O)cc1C (stereo not shown),2.91
4,C=CCn1cc(C(=O)NCc2ccco2)c(=O)c2cc(S(=O)(=O)N3CCCCCC3)ccc21,-36.4
5,CN1CCN(/N=C/c2ccc(-c3ccc([N+](=O)[O-])cc3)o2)CC1,-66
6,CCCCn1c(O)c(C(CC)=NCCCn2ccnc2)c(=O)[nH]c1=O,-43.3
7,COc1ccc(C(C(=O)NC2CCCC2)N(C(=O)c2snc(-c3ccc(F)cc3)c2N)c2ccc(F)cc2)cc1 (stereo not shown),1.29
8,CC1=CC(c2ccc(Cl)cc2)n2nc(NS(=O)(=O)c3ccc(C)cc3)nc2N1 (stereo not shown),-19.7
9,CN(C)C(=O)CSc1nc2ccccc2n1Cc1ccccc1,-11.8
10,Cl.N=c1n(CCO)c2ccccc2n1Cc1ccccc1Cl,-20
11,CCOC(=O)N1CCC(n2c(SCC(=O)Nc3ccccc3OC)nc3ccccc3c2=O)CC1,-66.4
12,Cc1ccc(O)c(-c2cc(-c3cccc(F)c3)n[nH]2)c1,23.6
13,Cc1cc(Cl)c(S(=O)(=O)Nc2ccccn2)cc1OCC(N)=O,-71.8
14,CC(C)(C)CC(=O)Nc1nnc(SCC(=O)NC2CCCCC2)s1,-36.5
15,O=C(c1ccc(COc2ccc3ccccc3c2)o1)N1N=C(C(F)F)CC1(O)C(F)F (stereo not shown),-2.62
16,CCCN(Cc1cc2ccccc2[nH]c1=O)C(=O)c1cccc([N+](=O)[O-])c1,-16.8
17,N#CCO/N=C(\c1ccccc1)c1ccncc1,18.1
18,O=C(NCc1ccncc1)C1CCCN(S(=O)(=O)c2ccc(Br)cc2)C1 (stereo not shown),-77.5
19,COc1ccc(C(=O)N2CCN(CCc3ccccc3)CC2)cc1[N+](=O)[O-],-75.6

# — PMC4336329 (PLoS ONE, 2015)
